Inconclusive results are not listed. Unmarked numbers belong to inactive results. Calls of active or inactive are those of the source. The call rests on the fitted dose curve; in most records, active means well fitted inhibition curve with a large enough effect; inconclusive means small, poorly fitted or top-dose-only effect; inactive means flat fitted curve, though single readings scatter.
Potency means the concentration at half of the fitted maximal effect.

A short description of the assay: qHTS for Inhibitors of Plasmodium falciparum (7G8) proliferation (AID 504316). Further: nearly all actives have a fitted effect of over 65% in size.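 On activity change, negative = inhibition: 0% = DMSO vehicle and -100% = 0.29 µM artemisinin full kill.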 Particulars: P. falciparum 7G8 in erythrocytes, SYBR Green DNA, 72 h; series mostly up to 6.7 µM; activity change, negative = inhibition: at the top concentration. From the text:
Plasmodium falciparum is a virulent malarial parasite that kills 1-2 million people worldwide each year. Malaria not only inflicts tremendous suffering and morbidity on the human population, but has dramatically influenced the course of civilization with profound sociological and economic implications (Shah, S. 2010). Transmitted by mosquitoes, the sporozoite form of the parasite enters the blood stream to infect hepatocytes, where they become merozoites that infect red blood cells (erythrocytes). Within erythrocytes, merozoites begin a […] cycle of growth and division, after which the parasite is released to infect new red blood cells. Gametocytes, which form within erythrocytes as well, circulate in the bloodstream and are ingested by the mosquito, thereby completing the life cycle (see CDC website). To profile malarial lines for differential chemical responses and to identify inhibitors of malarial growth, an assay that measures P. falciparum growth and replication within erythrocytes was employed. This assay uses a DNA binding fluorescent dye (SYBR Green) to detect parasite DNA following cell lysis. Because mature erythrocytes lack DNA, only Plasmodium-derived DNA is detected. The P. falciparum line cp250, derived from a malarial isolate from Cambodia, (Mu, J., et al. 2010) was added to the panel of lines, Dd2, HB3, 7G8 and GB4 in this study. Laboratory of Assay Development and Screening Technology [ADST] and NIH Chemical Genomics Center [NCGC] Boston University, Chemistry Department, Center for Chemical Methodology and Library Development [CMLD-BU] NIH National Institute of Allergy and Infectious Diseases [NIAID]
ADST Assay Protocol Summary: The 1536-well SYBR Green viability assay was based on the method of Bennett et al (2004) and described previously in 1536-well format (Yuan J., et al. 2009). For screening 3 ul culture medium was dispensed into 1536 well black clear bottom plates (Aurora Biotechnologies) using a Multidrop Combi (Thermo Fisher Scientific Inc.), 23 nL compounds in DMSO were added by a pin transfer (Cleveland, P.H. and Koutz, P.J, 2005) using a pin tool-based delivery system (Kalypsys), and 5 ul of erythrocytes infected with P. falciparum one of five lines (cp250, Dd2, HB3, 7G8 or GB4, 0.3% parasitemia, 2.5% hematocrit final concentration) were added. The plates were incubated at 37C in a humidified incubator in 5% CO2 for 72 h, and 2 ul lysis buffer (20 mM Tris HCl, 10 mM EDTA, 0.16% saponin, 1.6% triton X, 10X SYBR Green I (supplied as 10,000X final concentration by Invitrogen) was added to each well. The plates were mixed for 25 sec with gentle shaking and incubated overnight at room temperature in the dark. The following morning, fluorescence intensity at 485(14) nm excitation and 535(25) nm emission wavelengths was measured on an EnVision (Perkin Elmer) plate reader. Plate reads were normalized relative to the control inhibitor (0.29 uM artemisinin) and vehicle (DMSO) wells present on each plate and then corrected by an algorithm using vehicle-only control plates at the beginning and end of the compound plate stack. References Shah, S. (2010). The Fever: how malaria has ruled humankind for 500,000 years. New York, Sarah Crichton Books. CDC web site, http://www.cdc.gov/malaria/about/biology/index.html Mu, J., Myers, R.A., Jiang, H., Liu, S., Ricklefs, S., Waisberg, M., Chotivanich, K., Wilairatana, P., Krudsood, S., White, N.J., et Plasmodium falciparum genome-wide scans for positive selection, recombination hot spots and resistance to antimalarial drugs Nature Genetics 2010, 42, pp 268-271 Bennett TN, Paguio, M., Gligorijevic, B., Seudieu, C., Kosar, A. D., Davidson, E., and Roepe, P. D. Novel, rapid, and inexpensive cell-based quantification of antimalarial drug efficacy Antimicrobial Agents Chemother. 2004, 48(5): pp 1807-10 Yuan J, Johnson RL, Huang RL, Wichterman J, Jiang HY, Hayton K, Fidock DA, Wellems TE, Inglese J, Austin CP, Su XZ. […]
Regarding `COc1ccc(COC(=O)NN=C2C[C@@H](O)[C@@H](O)[C@@H]3[C@H]4C(=O)N([C@@H](C)c5ccccc5)C(=O)[C@@H]4CC[C@H]23)cc1`, the “activity change, negative = inhibition” value is -12.4%.

`COC(=O)C1=C(C)N(Cc2ccccc2)C(=S)NC1c1cccc(C(F)(F)F)c1` (stereo not given): the “activity change, negative = inhibition” value is -18.8%.

Turning to `CC(=O)OC[C@H]1O[C@H](C#CC(C)(C)C)C=C[C@H]1OC(C)=O`, the Potency entry is “inactive”.

With `COC(=O)c1c(C(=O)OC)c2c3cc(OC)c(OC)cc3ccn2c1C(=O)OC`, the “activity change, negative = inhibition” value was 10.8%.

Take `CCCCC1=CC2=C(c3ccco3)C(=O)C(C)(OC(=O)c3ccc(OC)cc3)C(=O)C2=CN1C1CCCCC1` (stereo not given): the “activity change, negative = inhibition” value was -15.2%.

In the case of `CCN1C(=O)N[C@@H](c2ccccc2)[C@@H](C(=O)OC)[C@H]1C`, the Potency entry is “inactive”.

Turning to `COC(=O)[C@@H]1C[C@@]23C(=NN=C(SC)C2Nc2ccccc23)N1C(C)=O` (stereo not given in full), the “activity change, negative = inhibition” value is 3.59%.

As to `CC[C@H](C)[C@@H](NC(=O)O[C@@H]1C(=O)c2cc(OC)ccc2O[C@H]1c1ccc(OC)c(Br)c1)C(=O)OC`, the “activity change, negative = inhibition” value was 4.26%.

`COC(=O)c1ccccc1C[C@]1(C(=O)OC)C=C[C@H](C)[C@@H](c2ccccc2)N1C(=O)C(F)(F)F`: the “activity change, negative = inhibition” value was -3.65%.

In the case of `OC[C@H]1O[C@H](c2ccccc2)C=C[C@H]1O`, the “activity change, negative = inhibition” value was 5.87%.

As for `C[C@H]1Cc2c(COc3ccccc3)nc3c(c2CO1)CN(C(=O)c1cccnc1)CC3`, the “activity change, negative = inhibition” value is -16.2%.

For `COc1cccc(CO[C@H]2C=C[C@@H](c3ccccc3)O[C@H]2CO)c1`, the “activity change, negative = inhibition” value was -1.13%.

As to `CC(=O)N1C(=O)NC(C)=C(C#N)C1c1ccccc1` (stereo not given), the “activity change, negative = inhibition” value is 2.85%.

With `C=CC[C@@H]1C=C[C@@H](ON=C2[C@H]3CCn4c(=O)n(-c5ccccc5)c(=O)n4[C@@H]3[C@H](O)[C@@H]3O[C@H]23)[C@@H](CO)O1`, the “activity change, negative = inhibition” value was 1.87%.

With `COC(=O)C1=C(C(=O)OC)[C@@H]2N(C)c3ccccc3[C@@]23C[C@@H](C(=O)OC)N(C(=O)NCCBr)C3=N1`, the “activity change, negative = inhibition” value is 6.11%.

As to `C=CCOC(=O)NC(c1ccc(F)c(F)c1)S(=O)(=O)c1ccc(Cl)cc1` (stereo not given), the “activity change, negative = inhibition” value was 2.76%.

In the case of `CC1(OC(=O)c2ccc(Cl)nc2)C(=O)C=C2C=C3CCCN3C=C2C1=O` (stereo not given), the Potency result was “inactive”.

For the compound `COC(=O)CC=C[C@@H](C)[C@H](NC(=O)OCC(Cl)(Cl)Cl)c1ccccc1`, the “activity change, negative = inhibition” value is -8.2%.

In the case of `COc1ccc(COC(=O)NN=C2C[C@@H](O)[C@@H](O)[C@@H]3[C@H]4C(=O)N(Cc5ccccc5)C(=O)[C@@H]4CC[C@@H]23)cc1`, the “activity change, negative = inhibition” value is -11.7%.

Regarding `CC1(OC(=O)C2CCCC2)C(=O)C=C2C=C(c3ccsc3)N(CCN3CCOCC3)C=C2C1=O` (stereo not given), the Potency result was “inactive”.

As for `CCOC(=O)NN=Cc1ccccc1-c1cc(OC)ccc1OC`, the “activity change, negative = inhibition” value is 3.27%.

As for `CC(CCC(=O)OC[C@H]1O[C@H](C#Cc2ccccc2)C=C[C@H]1Oc1ccc(C)cc1)=NOC[C@@H](O)[C@H]1O[C@@H]2OC(C)(C)O[C@H]2[C@@H]1O`, the “activity change, negative = inhibition” value is -15.2%.

`COC(=O)C1(C(=O)OC)CC=CCc2ccccc2[C@H]1C[N+](=O)[O-]`: the “activity change, negative = inhibition” value is 1.39%.

Turning to `CC(CCN1CCCCc2nc(C)c(C)cc21)=NO[C@@H](C)CN1CCCCc2nc(C)c(C)cc21`, the “activity change, negative = inhibition” value was -2.43%.

Take `COC(=O)[C@H](Cc1ccccc1)NC(=O)O[C@@H]1C(=O)c2cc(Br)ccc2O[C@H]1c1ccc2c(c1)OCO2`: the “activity change, negative = inhibition” value is 0.477%.

As for `COC(=O)CC=C[C@@H](C)[C@@H](C=NO[C@H](C)c1cn([C@@H]2COC[C@@H]2O)nn1)N[S+](=O)([O-])c1ccc(C)cc1`, the “activity change, negative = inhibition” value was 2.58%.

Take `CC1(OC(=O)c2cnc3ccccc3n2)C(=O)C=C2C=C(C3CC3)OC=C2C1=O` (stereo not given): the “activity change, negative = inhibition” value is -1.12%.

As to `C[C@H]1COC(=O)[C@H](Cc2ccccc2)NC(=O)[C@@H](C)COC(=O)[C@H](Cc2ccccc2)NC1=O`, the “activity change, negative = inhibition” value was 4.45%.

For `C#CCN1C(=O)[C@@]2(CC(C)=CC[C@@H](C)O2)c2ccccc21`, the “activity change, negative = inhibition” value was 1.39%.

Take `CCOC(=O)NN=C1C[C@@H](O)[C@@H](O)[C@@H]2[C@H]3C(=O)N(Cc4ccccc4)C(=O)[C@@H]3CC[C@@H]12`: the “activity change, negative = inhibition” value is -1.31%.

`CCN1C(=NCc2ccco2)N[C@@H](c2ccccc2)[C@H](C(=O)OC)[C@H]1C`: the “activity change, negative = inhibition” value is 22.8%.

In the case of `CCN1C(=NCc2cccc(Cl)c2)N[C@@H](CCc2ccccc2)[C@H](C(=O)OC)[C@H]1C`, the “activity change, negative = inhibition” value is 2.05%.

`COC[C@H]1O[C@@H]2O[C@@H]1[C@@H](C=Cc1ccccc1)C[C@H]2C`: the “activity change, negative = inhibition” value is -0.956%.

As for `C=C(CC(=O)OC)C[C@]1(CC(=O)OC)CC2(CC=C(C)C)C(=O)C(C(=O)c3ccccc3)=C(OC(=O)c3ccc(Br)cc3)C(CC=C(C)C)(C1)C2=O` (stereo not given in full), the “activity change, negative = inhibition” value is 4.64%.

Consider `Brc1ccc2c(c1)c1cc(Br)ccc1n2CC1CO1` (stereo not given), for which the Potency is 1.69 µM (active).

`CC(CCN1CCCCc2nc(C)c(C)cc21)=NO[C@H](C)c1cn([C@@H]2COC[C@@H]2O)nn1`: the “activity change, negative = inhibition” value was -5.87%.

For `COc1ccc([C@]23Cc4cc(OC)c(OC)cc4[C@H](O2)C2=C(CCCC2=O)O3)cc1`, the Potency was 1.51 µM (active).

`CCCC[C@@H]1CN2[C@H](c3ccc(Br)cc3)[C@H](C)CC[C@H]2C(=O)O1`: the “activity change, negative = inhibition” value was 4.94%.

For the compound `COC1=C[C@H](C(=O)NCCOC(C)=O)[C@@]2(C)Cc3ccccc3[C@@H]2CC1=O`, the “activity change, negative = inhibition” value was 1.86%.

Regarding `CCCCc1nc2c(c3c1C[C@H](C)OC3)CN(S(=O)(=O)c1ccccc1C(=O)OC)CC2`, the “activity change, negative = inhibition” value was -11.2%.

These data come from PubChem BioAssay (NCATS).
